# Rows were chosen to be rich in hits. Some 19% of all compounds tested hit in one or more screens of this group.
# IL-1B inflam inh: blocks inflammasome-driven IL-1 beta release. THP-1 LPS/ATP IL-1B secretion, AlphaLISA, 16 h; stronger effect = lower value. activity change, % at 57.5 µM. 360,000 tested, 4.7% active. AID 743279; in the data active = activity change below about -50%; inconclusive = mostly about -30% to -49%
#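 Secreted IL-1B measured by AlphaLISA bead assay after 16 h compound exposure of THP-1 cells; compounds (final up to 57.5 uM) added 1 h before LPS (250 ng/mL) and ATP (1.25 mM) stimulation; lower signal means less secretion.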
# DT40 TDP1 CPT: growth inhibition of DT40 Tdp1-/-;hTDP1 cells with camptothecin (screen for TDP1 inhibitors); 420,000 tested, 12% active; AID 686979; Potency, µM (top dose mostly 46.2 µM), usual class: inhibitors; chicken DT40 Tdp1-/-;hTDP1 cells + 20 nM CPT, ATP luminescence, 48 h; also: nearly all actives have a fitted effect of over 55% in size
#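 Chicken DT40 Tdp1-/- cells stably complemented with human TDP1 were seeded at 400 cells/well in medium containing 20 nM camptothecin, exposed to pin-transferred compounds, and grown at 37 °C for at least 48 hr. Viability was read as ATP luminescence.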
# TGFb SMAD3 inh: inhibitors of TGF-b signaling; 410,000 tested, 1.2% active; Potency, µM (titrated, usually from 46.1 µM), most hits filed as inhibitors; HepG2 CAGA-GFP TGF-b/SMAD3 reporter, GFP fluorescence, 18 h; TGF-beta stimulated, 500 pg/mL final; also: nearly all actives have a fitted effect of over 65% in size
#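 Read-out: total well GFP (ex488/em500-530) summed from mean per-cell fluorescence. Cells: HEPG2 CAGA-GFP, 1% FBS DMEM, 18 h at 37 degrees C with 500 pg/mL final TGF-beta. Unstimulated wells served as the full-inhibition control; stimulated DMSO wells = 0%.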
# TDP1 inh: TDP1 (human) enzyme inhibition; Q9NUW8; recombinant TDP1, AlphaScreen DNA substrate cleavage; Potency, µM (titrated, usually from 130 µM), usual class: inhibitors; 350,000 tested, 0.28% active; AID 485290; also: nearly all actives have a fitted effect of over 40% in size
# Target sequence (Q9NUW8 whole entry, looked up): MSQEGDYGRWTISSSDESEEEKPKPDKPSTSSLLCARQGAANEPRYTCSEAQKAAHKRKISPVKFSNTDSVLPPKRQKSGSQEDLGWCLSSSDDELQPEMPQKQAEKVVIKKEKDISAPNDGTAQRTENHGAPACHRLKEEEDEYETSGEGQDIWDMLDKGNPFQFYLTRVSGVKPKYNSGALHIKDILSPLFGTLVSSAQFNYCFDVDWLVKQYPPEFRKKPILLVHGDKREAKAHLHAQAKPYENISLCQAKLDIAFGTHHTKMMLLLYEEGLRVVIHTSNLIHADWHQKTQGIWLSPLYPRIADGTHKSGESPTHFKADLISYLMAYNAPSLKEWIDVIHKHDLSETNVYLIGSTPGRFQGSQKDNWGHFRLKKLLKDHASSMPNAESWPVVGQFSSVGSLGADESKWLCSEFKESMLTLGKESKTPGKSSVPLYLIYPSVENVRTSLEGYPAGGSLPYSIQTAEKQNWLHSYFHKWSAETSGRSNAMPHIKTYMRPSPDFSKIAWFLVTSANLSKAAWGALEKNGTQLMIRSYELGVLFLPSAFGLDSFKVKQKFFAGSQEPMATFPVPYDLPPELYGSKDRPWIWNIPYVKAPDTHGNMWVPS
#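 Compounds were preincubated with Tdp1 (1 nM final) for 15 min at room temperature before substrate (15 nM final) started a 5 min reaction; beads (10 ug/ml final) were then added for 10 min before AlphaScreen detection.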
# HepG2 tox: kills HepG2 cells in TGF-b inhibitor counter-screen | HepG2 CAGA-GFP viability, ATP luminescence, 18 h | Potency, µM (series often up to 46.1 µM), hits mostly cytotoxic | 410,000 tested, 0.76% active
#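 HepG2 CAGA-GFP cells (1000/well, DMEM with 1% FBS) received compound, then TGF-beta at 500 pg/mL final, and were incubated 18 hours at 37 degrees C. Viability was read by CellTiter-Glo luminescence. Media-only wells were set as complete cell-killing and DMSO as no toxicity.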
# DT40 TDP1 no CPT: qHTS for Inhibitors of human tyrosyl-DNA phosphodiesterase 1 (TDP1): qHTS in cells in absence of CPT | DT40 Tdp1-/- hTDP1 cells, no CPT, ATP luminescence, 48 h | Potency, µM (series often up to 46.2 µM), usual class: inhibitors | 420,000 tested, 15% active; also: nearly all actives have a fitted effect of over 55% in size
#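 Readout: luminescence from CellTiter-Glo after 30 min in the dark at RT. Cells: DT40 Tdp1-/- with stable hTDP1, 400/well. Exposure: compounds alone, ≥48 hr, 37 °C.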
# Numbers stand for hits; - = inactive; ? = inconclusive; . = no result shown; [ ] = remark or other dose. Unless noted, calls follow the shape of the dose curve; as a rule, active = well fitted curve in the direction sought with a large enough effect; inconclusive = small, poorly fitted or top-dose-only effect, or another doubt; inactive = no such curve, though single readings can be large; an effect the other way counts as inactive or inconclusive.
SMILES,IL-1B inflam inh,DT40 TDP1 CPT,TGFb SMAD3 inh,TDP1 inh,HepG2 tox,DT40 TDP1 no CPT
CCc1ccc(NC(=O)Cn2c(=O)n(CCc3ccccc3)c(=O)c3sc4ccccc4c32)cc1,.,?,-,-,-,?
O=C(NCc1cccc(Cl)c1)c1oc(=O)c2ccccc2c1-c1ccccc1,.,-,-,-,-,-
COc1ccc(-c2oc3cccnc3c2-c2ccc(OC)nc2)cc1,?,?,-,.,-,?
CN(C)[C@@H](CO)c1nnc([C@H](CC(=O)O)NC(=O)C2CCNCC2)o1,-,4.6µM,-,-,-,-
NS(=O)(=O)c1ccc(CCNC(=O)c2ccc(Cl)c(S(=O)(=O)NCc3ccco3)c2)cc1,-,-,-,-,-,-
O=C(Cn1c(=O)n(-c2ccc(F)cc2)c(=O)c2sc3ccccc3c21)NC1CCCCC1,.,-,?,-,-,-
O=C(Nc1ccc2nn(-c3ccccc3)nc2c1)c1ccc(-c2cccc(Cl)c2)o1,.,-,-,-[12.3 µM],-,?
CC(C)(C)c1ccc(OCC(=O)NNC(=O)CCc2ccccc2)cc1,-,-,-,-,-,-
Cc1c(Cl)cccc1-n1nc(C)c2c(C(=O)NCc3ccccc3)cc(C3CC3)nc21,.,-,-,-,-,-
COc1ccc2c(c1)O[C@H](c1ccc3c(c1)OCO3)[C@@H](OC(=O)NCCc1ccc(OC)c(OC)c1)C2=O,.,.,.,-,.,.
CC(=O)c1ccc(-n2nnnc2SCC(=O)NC2CCCCC2)cc1,-,-,-,-,-,-
C=CCn1c(=O)/c(=C/c2ccc(O)cc2)s/c1=C(/C#N)c1nnc2n1CCCCC2,?,18µM,-,-,-,23µM
CCSc1oc(-c2ccc(F)cc2)nc1S(=O)(=O)c1ccc(C)cc1,.,-,-,-,-,16µM
COc1cc(NC(=O)Cn2nc(C(F)(F)F)c3c2CCCC3)cc(OC)c1OC,-,23.1µM,-,-,-,10.3µM
COc1ccc([C@H]2C[C@H](O)[C@@H](n3cc(C4CC4)nn3)CN2Cc2cccs2)cc1,-,?,-,.,-,11.6µM
N#CCC(=O)Nc1ccc(C(=O)OCC(=O)NC2CCCc3ccccc32)cc1 (centres undefined),-,-,-,-,-,-
COC(=O)[C@H]1C[C@@]2(O)CN(S(=O)(=O)c3ccc(C)cc3)C[C@@]2(OC(=O)NC2CC2)C[C@H]1C(=O)OC,-,-,-,.,-,-
COc1ccc(-c2cnc(NCc3cc4c(cc3[N+](=O)[O-])OCO4)n2C)cc1,-51,26µM,?,-,-,13µM
COC(=O)CN1C(=O)CSc2ccc(S(=O)(=O)Nc3cccc(C)c3)cc21,.,?,-,-,-,23µM
O=C1CCN(Cc2ccccc2)C=C1c1cccc(O)c1,-,?,-,-,-,?
COc1ccc(Cc2c(-c3ccccc3)nc3cc(C)c(Br)c(C)n23)c(C)c1,-,?,-,.,-,?
CC1(Br)C(Sc2ccccc2[N+](=O)[O-])=Nc2ccccc21 (centres undefined),-,21µM,.,.,.,23µM
COc1cc(/C=C(\C#N)c2nc3ccccc3n2C)cc(OC)c1O,-,?,-,-,-,-
Cc1c(Cl)ccc2sc(N3CCN(C(=O)C(C)C)CC3)nc12,.,12µM,?,-,-,6.5µM
CCN1CCN(S(=O)(=O)c2ccc(Cl)c(C(=O)N(C)Cc3ccc(C(C)(C)C)cc3)c2)CC1,-,?,-,.,-,11.6µM
SMILES,IL-1B inflam inh,DT40 TDP1 CPT,TGFb SMAD3 inh,TDP1 inh,HepG2 tox,DT40 TDP1 no CPT
Cc1cccnc1C(NC(=O)C1CCN(Cc2ccc(Oc3ccccc3)cc2)CC1)c1ccc(F)cc1 (centres undefined),-67,23µM,?,.,-,?
Cc1ccc(NC(=O)CCc2nnc3n(C)c(=O)c4sccc4n23)cc1C,.,-,?,-,-,-
COc1cccc(Cn2c(=O)c(-c3ccccc3)nc3cncnc32)c1,.,?,.,.,.,-
CN(C)S(=O)(=O)c1ccc2c(c1)c(=O)c(C(=O)N1CCN(c3cccc(Cl)c3)CC1)cn2C,.,-,-,-,-,?
CC1CSc2n(-c3cccc(C(F)(F)F)c3)cc(-c3ccccc3)[n+]21 (centres undefined),-,?,-,-,-,16.4µM
O=C(NCc1ccco1)C(C(=O)c1ccccc1)n1ccccc1=O (centres undefined),-,-,-,-,-,?
Cc1cc(S(=O)(=O)Nc2cc3c(cc2N2CCOCC2)n(C)c(=O)n3C)ccc1F,.,23.1µM,-,-,-,9.2µM
COc1cccc(NC(=O)NC2CCN(CC(=O)Nc3ccccc3[N+](=O)[O-])CC2)c1,-,?,-,-,-,?
CC(O)c1nc2ccccc2n1CCCCOc1ccccc1 (centres undefined),-,-,?,-,-,14.6µM
O=[N+]([O-])c1ccc(S(=O)(=O)Nc2ccc(S(=O)(=O)N3CCCC3)cc2)cc1,-,-,-,.,-,-
Cc1cc(O)ccc1NC(=S)NC(=O)c1cncc(Br)c1,-,15µM,?,.,-,16µM
O=C(CN1C(=O)NC(c2ccccc2)(c2ccccc2)C1=O)NCc1cccs1,-,-,-,-,-,-
CCOc1ccccc1NC(=O)CCc1c(C)nc2c(c(C)nn2-c2ccccc2)c1C,.,16µM,-,-,-,16µM
COc1ccc(N2CCN(C(=O)Cn3cncn3)CC2)cc1,-,-,-,-,-,-
Cc1ccc2nc(C)cc(Nc3ccc([N+](=O)[O-])cc3)c2c1,-,1µM,-,-,-,0.92µM
CCC(=O)N1CCc2cc(S(=O)(=O)NCCC(=O)Nc3ccc(N(CC)CC)cc3C)ccc21,.,?,-,-,-,23µM
O=C(C[C@H]1CC[C@@H](NS(=O)(=O)c2ccccc2)[C@@H](CO)O1)NCc1ccc(Cl)c(Cl)c1,-,21µM,.,.,.,21µM
COc1ccc(NC(=S)N2CCN(c3ccc([N+](=O)[O-])cc3)CC2)cc1OC,-,10.3µM,-,-,-,11.6µM
CCc1nnc(NC(=O)c2ccc(OC)c(S(=O)(=O)N3CCCC3)c2)s1,-,-,-,-,-,-
CCCNC(=O)C1(C)CCCN(Cc2csc(-c3ccccc3)n2)C1 (centres undefined),?,?,-,.,-,21µM
COc1ccccc1N1CCN(C(=O)c2cc3c(=O)n(C)c4ccccc4c3s2)CC1,.,?,-,-,-,26µM
CCn1ccnc1CN(C)C(=O)C1CCC(=O)N(Cc2cccc(C(F)(F)F)c2)C1 (centres undefined),-,-,-,-,-,-
COc1cc(NC(=O)CN2CCN(S(=O)(=O)/C=C/c3ccccc3)CC2)cc(OC)c1OC,-,?,-,-,-,?
CN(CCC#N)C(=O)COC(=O)c1c2c(nc3ccccc13)/C(=C/c1ccco1)CC2,-58,?,-,.,-,?
CCc1ccc(CNC(=O)c2sc3ncccc3c2-n2c(C)ccc2C)cc1,.,15µM,11µM,-,-,21µM
